Data from ChEMBL document CHEMBL1201862, “PubChem BioAssay data set” (2004).
Out of some 400,000 compounds screened, about 2,100 (0.53%) were called active. Another 14% or so got no clear call; they are omitted. The sample holds actives, similar compounds and a random draw of the others, so the mix is not that of the screen. No rule for the calls is given here.

biological target: Ataxin-2 (Homo sapiens) (UniProt Q99700); assay: qHTS for Inhibitors of ATXN expression.; format: functional
Sequence (Q99700 whole entry): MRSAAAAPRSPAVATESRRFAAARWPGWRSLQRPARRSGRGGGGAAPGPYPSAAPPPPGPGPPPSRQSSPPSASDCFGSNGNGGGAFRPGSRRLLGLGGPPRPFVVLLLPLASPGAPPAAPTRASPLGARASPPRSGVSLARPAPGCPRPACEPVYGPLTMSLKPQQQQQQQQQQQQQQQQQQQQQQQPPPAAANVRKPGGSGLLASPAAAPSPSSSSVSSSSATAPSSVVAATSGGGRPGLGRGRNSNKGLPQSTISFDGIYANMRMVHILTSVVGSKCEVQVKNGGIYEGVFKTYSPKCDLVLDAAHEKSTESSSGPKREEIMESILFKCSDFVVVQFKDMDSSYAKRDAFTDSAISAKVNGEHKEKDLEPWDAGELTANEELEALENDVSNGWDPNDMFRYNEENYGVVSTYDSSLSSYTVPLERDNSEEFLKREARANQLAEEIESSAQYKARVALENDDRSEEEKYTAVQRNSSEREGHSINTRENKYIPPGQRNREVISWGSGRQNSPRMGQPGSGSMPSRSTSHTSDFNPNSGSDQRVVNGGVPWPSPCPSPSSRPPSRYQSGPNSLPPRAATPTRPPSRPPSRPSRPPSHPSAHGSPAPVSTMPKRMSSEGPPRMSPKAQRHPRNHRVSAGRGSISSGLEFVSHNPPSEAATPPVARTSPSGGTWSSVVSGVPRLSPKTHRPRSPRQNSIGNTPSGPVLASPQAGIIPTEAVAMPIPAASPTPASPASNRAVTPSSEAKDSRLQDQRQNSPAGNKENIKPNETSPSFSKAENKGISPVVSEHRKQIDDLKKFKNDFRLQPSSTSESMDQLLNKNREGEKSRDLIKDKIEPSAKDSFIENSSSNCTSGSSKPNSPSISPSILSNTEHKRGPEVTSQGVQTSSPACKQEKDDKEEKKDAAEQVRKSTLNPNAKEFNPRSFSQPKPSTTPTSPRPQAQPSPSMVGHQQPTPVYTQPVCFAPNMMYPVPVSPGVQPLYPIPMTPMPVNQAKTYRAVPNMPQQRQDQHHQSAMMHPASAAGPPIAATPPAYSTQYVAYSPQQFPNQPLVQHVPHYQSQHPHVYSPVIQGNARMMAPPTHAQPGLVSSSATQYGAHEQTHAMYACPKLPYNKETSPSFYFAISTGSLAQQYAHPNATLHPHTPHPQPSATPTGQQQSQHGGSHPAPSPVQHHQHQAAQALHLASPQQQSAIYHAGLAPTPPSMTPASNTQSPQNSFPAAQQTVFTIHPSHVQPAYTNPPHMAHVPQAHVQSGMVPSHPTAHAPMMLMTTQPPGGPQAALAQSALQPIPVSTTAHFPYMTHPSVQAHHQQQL

Row | SMILES | Potency
1 | N#Cc1c(-c2ccncc2)cc(-c2ccc(F)cc2)nc1N | inactive
2 | Cc1cccn2c(=O)c3cc(C(=O)NCc4cccnc4)c(=N)n(CC4CCCO4)c3nc12 (stereo not given) | inactive
3 | COC(=O)c1ccc(CO/N=C/c2ccc(OC)cc2)o1 | inactive
4 | CCOC(=O)c1c(CC(C)C)csc1N | inactive
5 | C[C@H](NC(=O)c1[nH]cnc1C(=O)Nc1ccc(CNC(=O)OC(C)(C)C)cc1)C(=O)OCc1ccccc1 | 39.8 µM (active)
6 | CCOC(=O)c1[nH]c2ccc(Cl)cc2c1NC(=O)/C=C/c1ccc2c(c1)OCO2 | 44.7 µM (active)
7 | Cc1cc(Cl)n2c(nc3ccccc32)c1C#N | inactive
8 | CCOC(=O)c1cc2c(=O)n3ccccc3nc2n(Cc2ccco2)/c1=N\C(=O)c1ccc(C)c(C)c1 | inactive
9 | CC(C)(C)NC(=O)Cn1c(SCC(=O)NC2CC2)nc2ccccc21 | inactive
10 | COCc1cc(C)nc(SCC(=O)Oc2ccc(Cl)cc2)c1C#N | inactive
11 | CN(C)c1ccc(/C=C2\CCCc3c2nc2ccccc2c3C(=O)O)cc1 | inactive
12 | COc1ccc(OC(C)C(=O)N(C)Cc2nc(-c3ccccc3)no2)cc1 (stereo not given) | inactive
13 | CC(=O)C1=CCC(c2ccc(Br)cc2)N(S(=O)(=O)c2ccc(C)cc2)C1 (stereo not given) | 20 µM (active)
14 | Cc1ccc(-c2cn3nc(-c4ccccc4)c(-c4ccccc4)nc3n2)cc1 | inactive
15 | O=c1oc2ccc3ccccc3c2cc1-c1nc2ccccc2o1 | inactive
16 | CCOc1ccc(CCN2C(=O)C(=O)N([C@@H](CC(C)C)CN3CCC[C@@H]3CN3C(=O)C(=O)NC[C@@H]3CC(C)C)C[C@@H]2Cc2ccccc2)cc1 | 12.6 µM (active)
17 | Nc1c(-c2ccc3c(c2)OCCO3)oc2ccccc2c1=O | inactive
18 | COc1ccc(-c2c(C#N)c(N)nc3c2CCC3)cc1 | inactive
19 | Nc1c(C(=O)N/N=C/c2ccccc2Cl)oc2nc(-c3ccccc3)cc(-c3ccco3)c12 | inactive
20 | C=CCn1c(=N)c(C#N)cc2c(=O)n3ccccc3nc21 | inactive

Row | SMILES | Potency
21 | Cc1noc(C)c1COc1ccc(C(=O)NCCc2ccc(S(N)(=O)=O)cc2)cc1 | inactive
22 | CC1CCC(NC(=O)COC(=O)CNC(=O)c2ccc3ccccc3c2)CC1 (stereo not given) | inactive
23 | CCOc1ccc(-c2nc(O)c3c(-c4cccs4)csc3n2)cc1 | inactive
24 | OC[C@@H]1[C@@H](c2ccc(Cl)cc2)C(c2ccc(F)cc2)=NN1c1ccccc1 | inactive
25 | COc1ccc(C2C3=C(O)CC(C)(C)CC3=Nc3c2c(=O)n(C)c(=O)n3C)cc1OC (stereo not given) | inactive
26 | C[n+]1c(-c2ccccc2)cc2c(=Cc3ccccc3)c3ccccc3n21 | 23.8 µM (active)
27 | CC(NC(=O)/C(C#N)=C/c1ccc(OCC(=O)O)cc1)c1ccccc1 (stereo not given) | inactive
28 | Cc1cnc(-n2ncc(C(=O)N3CCN(C(C)C)CC3)c2-c2ccco2)nc1-c1ccc(F)cc1 | inactive
29 | C=CCN(C(=O)CSc1nc2ccsc2c(=O)n1Cc1ccccn1)c1ccccc1 | inactive
30 | Cc1ccc2nc(Cn3cc(C(F)(F)F)cc(Cl)c3=O)cc(=O)n2c1 | inactive
31 | CC[C@]12c3[nH]c4ccccc4c3CCN1C(=O)C(CC(=O)NC/C=C(\C)CCC=C(C)C)C[C@@H]2C(=O)N1CCN(C(=O)c2ccco2)CC1 (stereo not given in full) | 31.6 µM (active)
32 | O=C(N=Nc1c(O)[nH]c2ccc(Br)cc12)c1ccccc1-n1cccc1 | 17.8 µM (active)
33 | O=C(/C=C/Nc1ccc(S(=O)(=O)Nc2ncccn2)cc1)c1ccc(Cl)c(Cl)c1 | inactive
34 | CCOC(=O)c1c(CSc2ccccc2)n(C)c2cc(Br)c(OCC(O)CNC(CO)(CO)CO)cc12 (stereo not given) | 25.1 µM (active)
35 | O=C(COC(=O)C1=Cc2ccccc2OC1)NCc1ccco1 | inactive
36 | Oc1ccc(NCc2ccc(OCc3ccccc3Cl)cc2)cc1 | 22.4 µM (active)
37 | CCCOc1ccccc1NC(=O)/C=C/C(N)=O | 35.5 µM (active)
38 | COc1ccc(-c2cc3ccc(O)c(CN4CCCCC4C)c3oc2=O)cc1OC (stereo not given) | inactive
39 | CCCCCN1C(C(=O)c2ccccc2)=C(NC(=O)c2ccc(OC)c(OC)c2)c2ccccc2S1(=O)=O | inactive
40 | Cc1cc(C(=O)N/N=C/c2cn(C)nc2C)c2ccccc2n1 | inactive

Row | SMILES | Potency
41 | CCc1nnc(NC(=O)c2nc(S(=O)(=O)Cc3ccc(C)cc3)ncc2Cl)s1 | 31.6 µM (active)
42 | COc1ccc(OC)c2sc(N(CCCN(C)C)C(=O)CCS(=O)(=O)c3ccccc3)nc12 | 25.1 µM (active)
43 | O=C(Nc1ccc2oc(=O)ccc2c1)c1ccc(-c2cccc([N+](=O)[O-])c2)o1 | 39.8 µM (active)
44 | CC(=O)Nc1ccc(NC(=O)c2cc(=O)c3ccc(C)cc3o2)cc1 | inactive
45 | Cc1n[nH]c(-c2cccnc2)c1N=NN(C)C | 23.8 µM (active)
46 | Cc1nc(CS(=O)(=O)c2ccccn2)sc1C(=O)NNC(=O)c1ccc(Cl)cc1 | inactive
47 | CC(=O)c1ccc(OCC(=O)OC(C)C(=O)NC2CCCCC2)cc1 (stereo not given) | inactive
48 | O=C(NCc1ccccc1)c1cccc2c1C(=O)c1ccc(/C=C/c3ccccc3)cc1S2(=O)=O | inactive
49 | CC[n+]1c(C=C2C=CN(C)C=C2)ccc2cc(C)ccc21 | 10 µM (active)
50 | CCCN(C(=O)CCl)C1=CCCCC1 | 5.97 µM (active)
51 | Brc1ccc(C2=CC(c3ccco3)n3ncnc3N2)cc1 (stereo not given) | inactive
52 | Nc1nc2ccccc2cc1S(=O)(=O)c1ccccc1 | inactive
53 | CCN(CC)CCNC(=O)c1cc(-c2ccc(Br)s2)nc2ccccc12 | 39.8 µM (active)
54 | CCN(C(=O)c1ccco1)c1nc(-c2ccc(OC)cc2)cs1 | inactive
55 | O=C(Oc1c(-c2ccccc2Cl)oc2ccccc2c1=O)c1ccc(Cl)cc1 | inactive
56 | Cc1ccc(S(=O)(=O)N2CCOCC2)cc1NC(=O)COC(=O)/C=C/c1ccco1 | inactive
57 | COc1ccc(NC(=O)CN2CCN(CC(=O)Nc3ccc(OC)cc3)CC2)cc1 | inactive
58 | N#Cc1ccc(/C=C/C(=O)c2cccnc2)cc1 | 25.1 µM (active)
59 | COc1ccc(-c2cc(-c3cccs3)nc3sc(C#N)c(N)c23)cc1 | inactive
60 | O=C(C=Cc1ccccc1F)c1ccccc1 | 31.6 µM (active)
